This is a sample that favours compounds with a hit; in the whole collection about 0.5% have one here.
E coli growth-1: reduces bacterial viability in AddAB counter-screen | AID 449728 | E. coli V3065 growth, OD600 absorbance, 18 h | 0.27% of 330,000 active | inhibition, % at 11.9 µM;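 active = inhibition above the campaign's mean inhibition across all tested compounds plus 3 SD, cut at about 9.9% in these data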;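 note: uninfected addAB+ strain grown without phage in ampicillin broth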
Tat export inh: E. coli Tat transport inhibition; E. coli MC4100 TorA-mCherry Tat export, fluorescence; inhibition, % at 10 µM; 0.036% of 340,000 active; AID 488895;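 active = mean replicate inhibition at least 50% and at least half of replicates individually reaching 50%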;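 note: exported cargo escapes ClpAP degradation while cytoplasmic cargo is degraded and loses fluorescence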
E coli growth-2: blocks Escherichia coli growth; OD600, 23 h; hits give low values; OD600 absorbance (no concentration beside the values); 0.21% of 330,000 active; AID 1053175;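 active = OD600 absorbance below the run mean of sample wells minus 3.6 SD, in any replicate, cut at about 0.56 in these data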
AddAB inh: less growth of phage-infected E. coli with AddAB | E. coli expressing H. pylori AddAB, absorbance growth | AID 435030 | 0.29% of 330,000 active | inhibition, % at 11.9 µM; in the data active = inhibition above about 12%
phage Ecoli inh: E. coli growth loss with phage present; growth absorbance; inhibition, % at 11.9 µM; 0.26% of 360,000 active; AID 651602; in the data active = inhibition above about 11%
A number is an active result.

Screening CCOC(=O)Cc1csc(NC(=O)C2CCCN(S(=O)(=O)c3cnc[nH]3)C2)n1 (stereo not given) returned E coli growth-1 14, Tat export inh inactive, E coli growth-2 inactive, AddAB inh 24 and phage Ecoli inh inactive.
Screening O=C(NC(=S)NNC(=O)c1cnccn1)c1ccc(F)cc1 returned E coli growth-1 inactive, Tat export inh inactive, E coli growth-2 0.41, AddAB inh inactive and phage Ecoli inh inactive.
For CC[C@@H](C(=O)[C@@H](C)[C@@H](O)[C@H](C)[C@@H]1O[C@@H]([C@@H](CC)C(=O)O)CC[C@@H]1C)[C@H]1O[C@]2(C=C[C@@H](O)[C@]3(CC[C@@](C)([C@H]4CC[C@](O)(CC)[C@H](C)O4)O3)O2)[C@H](C)C[C@@H]1C the results were Tat export inh inactive and phage Ecoli inh 12.
`CCCS(=O)(=O)N1CCCC(C(=O)NCCCN2CCCC2=O)C1` (stereo not given) gave E coli growth-1 11, Tat export inh inactive, E coli growth-2 inactive, AddAB inh 15 and phage Ecoli inh inactive.
For S=C(NCc1ccc(Cl)cc1)Nc1ccccc1 the results were E coli growth-1 inactive, Tat export inh inactive, E coli growth-2 inactive, AddAB inh inactive and phage Ecoli inh inactive.
`CCCC(CN1CCCC1CN1C(N)=NCC1Cc1ccccc1)N1CC(Cc2ccccc2)N(CCc2ccc(Cl)c(Cl)c2)C1=N` (stereo not given) gave E coli growth-2 0.061.
`Nc1ccc(CCC(=O)N2CCCC2)cc1` gave Tat export inh inactive, E coli growth-2 inactive and phage Ecoli inh inactive.
For Cc1c2ccncc2cc2c1[nH]c1ccccc12 the results were Tat export inh inactive, E coli growth-2 0.41 and phage Ecoli inh inactive.
For CC(=NOc1nc(C)cc(C)n1)c1ccccc1 the results were E coli growth-2 inactive.
For Oc1c(Cl)cc(CN2CCOCC2)c2cccnc12 the results were E coli growth-1 inactive, Tat export inh inactive, E coli growth-2 0.52, AddAB inh inactive and phage Ecoli inh inactive.
`Cc1nonc1C(=O)NN=Cc1ccc([N+](=O)[O-])o1` gave E coli growth-2 0.5.
`COc1cccc(/C=N/Nc2ccc([N+](=O)[O-])cc2)c1O` gave E coli growth-1 inactive, Tat export inh inactive, AddAB inh inactive and phage Ecoli inh inactive.
For O=C(CCC(=O)Nc1ccc(Cl)cc1Cl)NN=Cc1ccc([N+](=O)[O-])o1 the results were E coli growth-2 0.41.
Cc1ccc(/C=N/NC(=O)CSc2nnc(-c3ccc(Cl)cc3)n2-c2ccc(Cl)cc2)o1 was read as E coli growth-1 13, Tat export inh inactive, AddAB inh inactive and phage Ecoli inh inactive.
`CCOC(=O)C1=C(N)n2c(sc(=Cc3cccnc3)c2=O)=C(C(=O)OC)C1c1cccnc1` (stereo not given) gave E coli growth-2 inactive.
`COc1cc(O)c2c(=O)c3c(OC4OC(CO)C(O)C(O)C4O)ccc(O)c3oc2c1` (stereo not given) gave E coli growth-2 inactive.
Screening CC(=O)NC(c1cc(Cl)c2cccnc2c1O)C1CC1 (stereo not given) returned E coli growth-1 inactive, Tat export inh inactive, E coli growth-2 inactive, AddAB inh inactive and phage Ecoli inh inactive.
CC(=O)Nc1ccc(C(=O)OCC(=O)c2ccc(F)cc2)cc1 was read as E coli growth-1 inactive, Tat export inh inactive, E coli growth-2 inactive, AddAB inh inactive and phage Ecoli inh inactive.
For CCn1cc(C(=O)N[C@@H](C)C(=O)OC)c(=O)c2cc3c(cc21)OCO3 the results were E coli growth-1 inactive, Tat export inh inactive, E coli growth-2 0.084, AddAB inh inactive and phage Ecoli inh inactive.
`C(=NN(Cc1ccccc1)c1ccccc1)c1ccco1` gave E coli growth-2 inactive.
Screening CCN1C(=O)C2C(c3ccc(-c4ccccc4)cc3)N3CCC[C@@]3(C(=O)OC)C2C1=O (stereo not given in full) returned E coli growth-2 inactive.
Screening c1ccc(CCNc2ccnc3cc4ccccc4cc23)cc1 returned Tat export inh inactive, E coli growth-2 0.497 and phage Ecoli inh inactive.
For O=C(Nc1ccccc1)Nc1ccc(Cl)c([N+](=O)[O-])c1 the results were E coli growth-1 inactive, Tat export inh inactive, E coli growth-2 0.48, AddAB inh inactive and phage Ecoli inh inactive.
`O=C(NNc1ccc(O)cc1)c1ccc(Br)cc1` gave E coli growth-1 inactive, Tat export inh inactive, E coli growth-2 0.436, AddAB inh inactive and phage Ecoli inh inactive.
`CCCCCNC(=O)CSC1=NC(=Cc2ccc(Cl)c(Cl)c2)C(=O)N1CC` gave E coli growth-2 inactive.
`CCOC(=O)C1C2COc3ccc(Br)cc3C2N2C(=O)CN(CC3CCCO3)C(=O)[C@@]12C` (stereo not given in full) gave E coli growth-2 inactive.
For O=C(NC(=S)NNC(=O)c1ccccc1O)c1ccc([N+](=O)[O-])cc1 the results were E coli growth-1 16, Tat export inh inactive, AddAB inh inactive and phage Ecoli inh inactive.
For Cc1cccc(NC(=O)c2ccc([N+](=O)[O-])o2)c1C the results were E coli growth-1 inactive, Tat export inh inactive, E coli growth-2 inactive, AddAB inh inactive and phage Ecoli inh inactive.
NC(=O)NN=Cc1ccc([N+](=O)[O-])o1 was read as E coli growth-2 0.064.
`O=C(Nc1ccc(Cc2ccncc2)cc1)c1ccc([N+](=O)[O-])o1` gave E coli growth-1 12.8, Tat export inh inactive, E coli growth-2 inactive, AddAB inh inactive and phage Ecoli inh inactive.
Screening Cc1ccccc1C(NC(=O)OC(C)(C)C)C(=O)OC(C)(C)C (stereo not given) returned E coli growth-2 inactive.
O=C(/C=C/Nc1ccccc1)c1ccc(Cl)cc1Cl was read as E coli growth-1 inactive, Tat export inh inactive, E coli growth-2 inactive, AddAB inh inactive and phage Ecoli inh inactive.
`C[n+]1c2n(c3ccccc31)N=C(c1ccc(-c3ccccc3)cc1)CS2` gave E coli growth-1 inactive, Tat export inh inactive, E coli growth-2 0.3, AddAB inh inactive and phage Ecoli inh inactive.
O=C(NC(=S)NNC(=O)c1ccco1)c1ccccc1 was read as E coli growth-1 inactive, Tat export inh inactive, E coli growth-2 0.51, AddAB inh inactive and phage Ecoli inh inactive.
Cc1cc(-c2n[nH]c(=S)n2N=C/C(Br)=C/c2ccccc2)n[nH]1 was read as E coli growth-2 0.0585.
For COc1ccc(SCC(C)CN2CCC(C)CCC2=O)cc1 (stereo not given) the results were E coli growth-2 inactive.
`O=[N+]([O-])c1ccc(C=NNC(=S)Nc2ccccc2C(F)(F)F)o1` gave E coli growth-2 0.49.
Screening CCN(CC)C(=O)C(=O)NN=Cc1cccc(Br)c1 returned E coli growth-2 inactive.
For CCc1cccc2c(C(=O)COC(=O)c3ccccc3)c[nH]c12 the results were E coli growth-1 inactive, Tat export inh inactive, E coli growth-2 0.09, AddAB inh inactive and phage Ecoli inh inactive.
O=C(ON=Cc1ccc(N2CCOCC2)c([N+](=O)[O-])c1)c1ccc(F)cc1 was read as E coli growth-2 inactive.
